# HT1080NT lethal: kills 2HG-producing HT-1080-NT fibrosarcoma cells; HT-1080-NT fibrosarcoma viability, CellTiter-Glo ATP luminescence, 48 h; Potency, µM (doses to about 46.1 µM), most hits filed as cytotoxic; 1.6% of 360,000 active; AID 686970;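 further: NT is the 2HG producing partner of a matched IDH1 knockdown line; nearly all actives have a fitted effect of over 55% in size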
#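 Read-out is CellTiter-Glo luminescence after 10 minutes at room temperature, following 48 hours' compound treatment of HT-1080-NT cells (750 cells/well, RPMI, 5% FBS, 37 degrees C).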
# ALOX12 inh: ALOX12 (human) lipoxygenase inhibition; P18054; purified 12hLO, xylenol orange hydroperoxide absorbance; Potency, µM (doses to about 108 µM), actives largely listed as inhibitors; 1.1% of 580,000 active
# Target sequence (P18054 whole entry, looked up): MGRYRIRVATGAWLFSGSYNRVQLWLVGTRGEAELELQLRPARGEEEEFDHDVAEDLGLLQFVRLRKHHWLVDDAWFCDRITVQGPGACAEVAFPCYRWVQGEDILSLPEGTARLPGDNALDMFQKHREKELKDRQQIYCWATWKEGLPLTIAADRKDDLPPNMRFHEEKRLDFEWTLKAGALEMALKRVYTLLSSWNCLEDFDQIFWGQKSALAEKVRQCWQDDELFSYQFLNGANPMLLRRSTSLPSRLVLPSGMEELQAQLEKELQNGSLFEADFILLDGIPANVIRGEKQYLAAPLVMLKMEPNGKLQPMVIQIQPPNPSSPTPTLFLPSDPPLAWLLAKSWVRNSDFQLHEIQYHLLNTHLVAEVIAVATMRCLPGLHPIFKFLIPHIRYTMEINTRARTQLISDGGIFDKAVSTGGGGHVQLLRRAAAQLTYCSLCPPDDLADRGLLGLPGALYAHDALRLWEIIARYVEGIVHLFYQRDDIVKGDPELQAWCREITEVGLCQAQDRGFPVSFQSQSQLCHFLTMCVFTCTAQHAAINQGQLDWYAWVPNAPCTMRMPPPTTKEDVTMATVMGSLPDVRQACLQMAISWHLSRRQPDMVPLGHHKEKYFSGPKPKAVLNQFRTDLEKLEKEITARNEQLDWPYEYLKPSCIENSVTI
#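 Purified human 12hLO at 150 nM in 25 mM Hepes, 0.01% Triton X-100, pH 7.0, preincubated 15 min at room temperature with compound. Reaction started with 40 uM arachidonic acid, 30 min at room temperature. Hydroperoxide measured by Fe-xylenol orange, 573/405 nm absorbance ratio.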
# DT40 TDP1 CPT: growth inhibition of DT40 Tdp1-/-;hTDP1 cells with camptothecin (screen for TDP1 inhibitors). chicken DT40 Tdp1-/-;hTDP1 cells + 20 nM CPT, ATP luminescence, 48 h. Potency, µM (top dose mostly 46.2 µM), usual class: inhibitors. 12% of 420,000 active; further: nearly all actives have a fitted effect of over 55% in size
#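 Chicken DT40 Tdp1-/- cells complemented with human TDP1, 400 cells/well, exposed to compounds plus 20 nM camptothecin for at least 48 h at 37 C; viability read as ATP content by CellTiter-Glo luminescence.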
# TDP1 cell noCPT: qHTS for Inhibitors of human tyrosyl-DNA phosphodiesterase 1 (TDP1): qHTS in cells in absence of CPT; DT40 Tdp1-/- hTDP1 cells, no CPT, ATP luminescence, 48 h; Potency, µM (doses to about 46.2 µM), hits mostly inhibitors; 15% of 420,000 active; further: nearly all actives have a fitted effect of over 55% in size
#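 DT40 Tdp1-/-;hTDP1 cells, no CPT (DMSO vehicle only), 400 cells/well; compounds pin-transferred; ≥48 hr, 37 °C; CellTiter-Glo 30 min RT dark, luminescence read.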
# IL1B secr inh: inhibitors of inflammasome signaling (IL-1 beta secretion); activity change, % at 57.5 µM; THP-1 LPS/ATP IL-1B secretion, AlphaLISA, 16 h; active compounds read low; 4.7% of 360,000 active; in the data active means activity change below about -50%; inconclusive means mostly about -30% to -49%
#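 Secreted IL-1B measured by AlphaLISA bead assay after 16 h compound exposure of THP-1 cells; compounds (final up to 57.5 uM) added 1 h before LPS (250 ng/mL) and ATP (1.25 mM) stimulation; lower signal means less secretion.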
# HT1080 IDH1KD tx: kills HT-1080 cells with IDH1 knockdown; 2% of 360,000 active; AID 686971; HT-1080 IDH1 knockdown viability, ATP luminescence, 48 h; Potency, µM (series often up to 46.1 µM), actives largely listed as cytotoxic
#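 Luminescent ATP read-out (CellTiter-Glo, 10 min at room temperature) after 48 h compound exposure at 37 °C gave viability of IDH1-knockdown HT-1080 cells. Activity was normalised to DMSO and cell-free wells, then fitted as concentration-response curves.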
# Numbers stand for hits; . = inactive; ? = inconclusive; / = not tested or not shown. This is one part of a sample in which hits are shown more often than they occur. Unless noted, the call rests on the fitted dose curve; in most records, active means well fitted curve in the direction sought with a large enough effect; inconclusive means small, poorly fitted or top-dose-only effect, or another doubt; inactive means no such curve, though single readings can be large; an effect the other way counts as inactive or inconclusive.
SMILES,HT1080NT lethal,ALOX12 inh,DT40 TDP1 CPT,TDP1 cell noCPT,IL1B secr inh,HT1080 IDH1KD tx
O=C(CCN1CCN(c2ccccc2)CC1)N/N=C/c1ccccc1O,?,.,?,.,.,20.6µM
COc1ccc(-c2cn(CC3CCCCC3)nn2)cc1,.,.,.,.,.,.
CCc1ccc(NC(=O)N2CC=C(c3c[nH]c4ccccc34)CC2)cc1,/,.,5.8µM,5.2µM,/,/
CCOc1ccc(N(CC(=O)Nc2ccc(C(N)=O)cc2)S(=O)(=O)c2ccccc2)cc1,/,.,/,/,/,/
CCCCS/C(N)=N/N=C/c1cc(C)ccc1O,?,.,4.1µM,5.2µM,.,?
N/N=C/C(=N\Nc1ccc(Cl)cc1)C(=O)c1ccncc1,?,.,.,.,-51,?
COc1nccnc1NC1CCN(C(=O)c2cccc(C)c2)CC1,/,.,/,/,/,/
c1ccc(CNc2nc(NCc3ccccc3)c3ccccc3n2)cc1,14.6µM,?,5.8µM,5.17µM,-99.9,7.31µM
O=S(=O)(Cc1ccc(F)cc1Cl)CC(O)c1ccccc1 (stereo not drawn),/,.,/,/,/,/
COc1cc(NC(=O)CCC2CCCN(Cc3nc(C(C)C)cs3)C2)cc(OC)c1 (stereo not drawn),/,.,/,/,/,/
Cc1ccc(-c2nc3cccc(C)c3nc2-c2ccc(C)cc2)cc1,/,.,/,/,/,/
Cn1cc(C(=O)c2cccc(Cl)c2)cc1C#N,.,.,.,.,.,.
COc1ccc(Cl)cc1CN(C)C(=O)c1ccc2c(c1)CCCN2S(C)(=O)=O,/,.,/,/,/,/
CC(=O)Nc1ccc(CN(C)c2c(C)nc3ccc(C(=O)N4CCN(c5ccccc5)CC4)cn23)cc1,.,.,23µM,?,.,.
O=C(CCC(=O)Nc1ccc(Br)cc1)N/N=C/c1cc([N+](=O)[O-])ccc1O,.,?,23µM,?,.,.
O=C(O)c1ccccc1C(=O)OCCCC(F)(F)C(F)(F)F,/,.,/,/,/,/
O=C(c1ccc(-c2ccccc2)cc1)N(Cc1cccs1)C1CC1,/,.,/,/,/,/
O=C(/C=C/c1cccc([N+](=O)[O-])c1)c1ccco1,.,.,4.61µM,3.66µM,.,.
Cc1ccc(C(=O)Nc2ccccc2-c2nc(Cc3ccccc3)no2)cn1,/,.,/,/,/,/
CCCCCc1ccc(-c2cn(CCCOCc3ccccc3)nn2)cc1,.,.,?,22µM,.,.
CCc1nc2c(OCc3ccc(F)cc3)cccn2c1N(C)C(=O)c1ccncc1,.,.,.,.,.,.
COc1ccc(CCN2C(=O)c3cccc4c(C(=O)N5CCCCC5)ccc(c34)C2=O)cc1OC,.,.,16µM,?,.,.
CCCCN(C(=O)c1ccccc1Br)C(c1ccc(OC)cc1)c1nc2ccccc2[nH]1 (stereo not drawn),?,?,16µM,?,.,?
Cc1cc(C)c2oc(C(=O)NCC(c3cccs3)N3CCOCC3)cc(=O)c2c1 (stereo not drawn),/,.,/,/,/,/
c1ccc(-n2ncc3c(NC4CCCCCC4)ncnc32)cc1,.,.,?,?,-53,.
SMILES,HT1080NT lethal,ALOX12 inh,DT40 TDP1 CPT,TDP1 cell noCPT,IL1B secr inh,HT1080 IDH1KD tx
CC(=O)Nc1ccc(NC(=O)Cn2ccc3cc(Cl)ccc32)cc1,/,.,/,/,/,/
Cn1ncc2c(O/N=C(\N)c3ccc(C(F)(F)F)cc3)ncnc21,20.6µM,.,6.51µM,5.17µM,-70.5,16.4µM
CC1SCC(NC(=O)c2cccc(Cl)c2)CS1 (stereo not drawn),.,.,15µM,12µM,.,.
N#CC(C#N)=C1C=C(c2ccccc2)OC2=C1CCCC2,/,.,/,/,/,/
CC1(C(=O)NCCC(F)(F)F)Cc2c(-c3cccc(C(N)=O)c3)ccnc2O1 (stereo not drawn),?,.,?,0.82µM,.,?
O=C(CNC(=O)C(c1ccccc1)c1ccccc1)N/N=C/c1ccc(O)cc1O,?,.,5.8µM,6.5µM,.,7.3µM
CO/N=C/c1ccc(N2CCN(C(=O)c3ccc(C)cc3)CC2)c([N+](=O)[O-])c1,.,.,18.4µM,14.6µM,.,.
CCc1nc2c(OCc3ccccc3C)cccn2c1N(C)C(=O)c1ccc(C)cc1,.,.,18µM,16µM,.,.
COc1cccc(F)c1-c1nc(C)c(C(=O)Nc2ccc(NC(C)=O)cc2)s1,/,.,/,/,/,/
COc1cccc(NC(=O)CSc2nc3ccccc3cc2Cc2ccccc2)c1,.,.,?,?,.,.

# Bioassay records (PubChem)
